Structures are written as SMILES. A number with no mark means an inactive call. How the calls were made is not given here.

For the test, the system named is HIV-1 nucleocapsid protein NCp7 (binding to TG oligonucleotide). Nature of the test: HIV Nucleocapsid (AID 346).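 Further: potency is for inhibitors that block NC binding and lower polarization.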 The note with it: HIV-1 NC / fluorescein-TGTGTGTG probe, fluorescence polarization. The method in brief:
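Fluorescence polarization binding of 100 nM HIV-1 NC to 10 nM fluorescein-labelled TG4xF oligonucleotide. Buffer was Hepes pH 7.5 with 250mM NaCl, 1uM ZnCl2, TCEP and 2-mercaptoethanol. Compounds were incubated 1 hr at room temperature before the read.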
(In fluorescence polarisation assays a small probe gives low polarisation when free and higher when bound to something large.)
Potency means the concentration at half of the fitted maximal effect.

With `COc1ccccc1-c1nc(NCCc2cnc[nH]2)c2ccccc2n1`, the Potency was greater than 20 µM.
The value for `O=c1cnc2cnc(N3CCOCC3)nc2n1C1CC1` was greater than 20 µM; that for `Cc1cnc(CNc2nc(-c3ccc(C(=O)N(C)C)cc3)nc3ccccc23)cn1` was greater than 20 µM; that for `COCC(=O)N1CCC[C@@]2(CCN(c3ccccc3)C2)C1` was greater than 20 µM.
With `O=C(Nc1ccccc1)N1CC2(CCN(C(=O)c3ccncc3)CC2)C1` the figure was greater than 20 µM.
With `CCNc1ncc2nc(-c3ccc(OC)cc3)c(=O)n(Cc3ccc(F)cc3)c2n1` the figure was greater than 20 µM; with `c1ccc(Nc2nc(-c3cccnc3)nc3ccccc23)cc1`, greater than 20 µM; with `COc1ccc(-n2c(=O)c(C)nc3cnc(Nc4cccc(OC)c4)nc32)cc1`, greater than 20 µM.
For the molecule `COc1ccc(-c2nc3cnc(N(C)C)nc3n(-c3ccccc3)c2=O)cc1`, the Potency is greater than 20 µM.
With `CN(C)c1ccc(-c2ccc3ncnc(-n4ccnc4)c3c2)cc1` the figure was greater than 20 µM.
The value for `COc1cccc(-c2nccc(NCc3ccc(OC)cc3OC)n2)c1` was greater than 20 µM; that for `CN(C)C(=O)c1ccc(-c2nc(N(C)Cc3ccco3)c3ccccc3n2)cc1` was greater than 20 µM.
The value for `O=c1c(-c2cc(F)cc(F)c2)nc2cnc(N3CCNCC3)nc2n1-c1ccccc1` was greater than 20 µM; that for `CN1CCN(c2ncc3nc(-c4ccc(Cl)cc4)c(=O)n(Cc4cccs4)c3n2)CC1` was greater than 20 µM.
Take `COc1ccc(Oc2ncc3nc(C)c(=O)n(C4CC4)c3n2)cc1`: the Potency was greater than 20 µM.
With `COc1cccc(-c2nccc(NCc3cccnc3)n2)c1` the figure was greater than 20 µM.
`COc1cccc(Cn2c(=O)c(C)nc3cnc(N4CCNCC4)nc32)c1`: the Potency was greater than 4 µM.
The value for `COc1ccccc1CNc1cc(-c2ccoc2)ncn1` was greater than 20 µM.
In the case of `O=C(c1ccco1)N1CCC2(CC1)CN(Cc1cc(C(F)(F)F)cc(C(F)(F)F)c1)C2`, the Potency is greater than 20 µM.
The value for `COc1ccccc1-c1nc(N2CCOCC2)c2ccccc2n1` was greater than 20 µM; that for `Cn1c(=O)cnc2cnc(OCc3ccccc3)nc21` was greater than 20 µM; that for `CN1CCN(c2ncc3nc(-c4ccc(Cl)cc4)c(=O)n(-c4ccccc4)c3n2)CC1` was greater than 20 µM.
With `FC(F)(F)c1ccccc1-c1cncnc1NCc1ccccc1` the figure was greater than 20 µM; with `N#CCCn1c(=O)c(-c2cccc(C#N)c2)nc2cnc(Oc3cccc(Cl)c3)nc21`, greater than 20 µM.
With `c1cncc(-c2nccc(NCc3cccs3)n2)c1` the figure was greater than 20 µM.
Regarding `COCC(=O)N1CCC2(CCN(Cc3nccs3)CC2)CC1`, the Potency is greater than 20 µM.
The value for `COCCNc1nc(-c2ccccc2Cl)nc2ccccc12` was greater than 20 µM.
With `CN1CCN(c2ncc3nc(-c4cc(F)cc(F)c4)c(=O)n(Cc4cccs4)c3n2)CC1`, the Potency was greater than 20 µM.
With `COCCNc1ncnc2ccc(-c3ccccc3CN(C)C)cc12` the figure was greater than 20 µM; with `COc1ccc(C(=O)N2CCC[C@@]3(CCN(Cc4cc(C(F)(F)F)cc(C(F)(F)F)c4)C3)C2)cc1`, greater than 20 µM.
Consider `CN1CCN(c2ncc3nc(-c4ccc(F)cc4)c(=O)n(C4CC4)c3n2)CC1`, for which the Potency was greater than 20 µM.
Turning to `COc1ccccc1CNc1nc(-c2ccc3c(c2)OCO3)nc2ccccc12`, the Potency was greater than 20 µM.
Regarding `O=C(c1cc(C(F)(F)F)cc(C(F)(F)F)c1)N1CCC2(CCCN(Cc3ccncc3)C2)CC1`, the Potency was greater than 20 µM.
The value for `O=C(Oc1ccccc1)N1CCC2(CC1)CN(c1ccncc1)C2` was greater than 20 µM.
With `Cn1cc(-c2nc3cnc(N4CCNCC4)nc3n(CCC#N)c2=O)c2ccccc21` the figure was greater than 20 µM.
With `CN(C)Cc1ccccc1-c1ccc2ncnc(NCc3ccccc3)c2c1` the figure was greater than 20 µM; with `COc1ccccc1CN1CCCC2(CCN(C(=O)c3ccncc3)CC2)C1`, greater than 20 µM.
Turning to `Fc1ccc(Nc2ncncc2-c2ccccc2C(F)(F)F)cc1`, the Potency was greater than 20 µM.
With `COc1ccccc1CN1CCCC2(CCNCC2)C1` the figure was greater than 4 µM.
For the molecule `O=C(c1ccncc1)N1CCC2(CC1)CCN(c1ncccn1)CC2`, the Potency is greater than 20 µM.
With `N#Cc1cccc(-c2cc(NCc3cccnc3)ncn2)c1` the figure was greater than 20 µM; with `COc1ccccc1-c1nccc(NCc2cccc(C)c2)n1`, greater than 20 µM; with `COc1ccc(CNc2nc(-c3cccnc3)nc3ccccc23)c(OC)c1`, greater than 20 µM.
Turning to `CS(=O)(=O)N1CCC2(CCCN(Cc3cc(C(F)(F)F)cc(C(F)(F)F)c3)C2)CC1`, the Potency is greater than 20 µM.
With `COc1ccc(C(=O)N2CCC3(CCN(Cc4ccc(C#N)cc4)CC3)CC2)cc1` the figure was greater than 20 µM; with `CN(C)C(=O)c1ccc(-c2cc(NCc3cccs3)ncn2)cc1`, greater than 20 µM; with `Cc1ccccc1-c1nc(-n2ccnc2)c2ccccc2n1`, greater than 20 µM.
With `O=C(c1cccc(F)c1)N1CCC[C@@]2(CCN(c3ncccn3)C2)C1` the figure was greater than 20 µM; with `CS(=O)(=O)N1CCC2(CCCN(c3cccc(-c4ccccc4)c3)C2)CC1`, greater than 20 µM; with `CN(C)c1ncc2nc(-c3ccccc3)c(=O)n(Cc3ccc(F)cc3)c2n1`, greater than 20 µM.
With `O=C(Nc1ccccc1)N1CC2(CCN(C(=O)c3ccco3)CC2)C1` the figure was greater than 20 µM.
As for `CS(=O)(=O)N1CCC2(CCCN(Cc3ccccc3)C2)CC1`, the Potency is greater than 20 µM.
For the molecule `O=c1c(-c2cc(F)cc(F)c2)nc2cnc(N3CCOCC3)nc2n1-c1ccccc1`, the Potency is greater than 4 µM.
`CN(C)Cc1ccccc1-c1cncnc1Nc1ccncc1`: the Potency is greater than 20 µM.
With `COc1ccc(-c2nc3cnc(N4CCN(C)CC4)nc3n(CCc3ccccc3)c2=O)cc1` the figure was greater than 20 µM; with `COCCn1c(=O)c(-c2ccc(OC)cc2)nc2cnc(OC)nc21`, greater than 20 µM; with `Cc1cnc(CNc2ccnc(-c3cccc(C#N)c3)n2)cn1`, greater than 20 µM.
With `c1ccc(C(c2ccccc2)N2CCCC3(CCNCC3)C2)cc1` the figure was greater than 20 µM; with `O=C(c1cccc(F)c1)N1CCC2(CCN(Cc3ccncc3)CC2)CC1`, greater than 20 µM.
With `N#Cc1cccc(NC(=O)N2CC[C@@]3(CCCN(C(=O)c4ccncc4)C3)C2)c1` the figure was greater than 20 µM; with `Cc1nc2cnc(Oc3ccccc3)nc2n(Cc2cccs2)c1=O`, greater than 4 µM; with `c1csc(CNc2ncnc3ccc(-c4ccoc4)cc23)c1`, greater than 20 µM.
Regarding `COc1ccc(CNc2ccnc(-c3ccccc3OC)n2)c(OC)c1`, the Potency is greater than 20 µM.
As for `COCCn1c(=O)cnc2cnc(N3CCOCC3)nc21`, the Potency was greater than 20 µM.
The value for `O=C(c1cnccn1)N1CCC2(CCCN(c3cccc(-c4ccccc4)c3)C2)CC1` was greater than 20 µM; that for `O=c1c(-c2ccc(F)cc2)nc2cncnc2n1-c1ccccc1` was greater than 20 µM.
In the case of `O=c1c(CCc2ccccc2)nc2cnc(N3CCOCC3)nc2n1CCc1ccccc1`, the Potency is greater than 20 µM.
The value for `O=C(c1cccc(F)c1)N1CCC2(CC1)CCN(c1ccncc1)CC2` was greater than 20 µM; that for `COCCn1c(=O)c(CCc2ccccc2)nc2cnc(Oc3ccc(OC)cc3)nc21` was greater than 20 µM.
With `Cc1cnc(CNc2ncncc2-c2ccccc2C#N)cn1` the figure was greater than 20 µM; with `O=C(c1cccc(F)c1)N1CCC[C@@]2(CCN(c3ccncc3)C2)C1`, greater than 20 µM; with `O=C(c1ccco1)N1CCC2(CCCN(c3cccc(-c4ccccc4)c3)C2)CC1`, greater than 20 µM.
With `O=C(c1cnccn1)N1CCC[C@@]2(CCN(c3ncccn3)C2)C1` the figure was greater than 20 µM; with `COCCNc1ccnc(-c2cccc(NS(C)(=O)=O)c2)n1`, greater than 20 µM; with `O=C(c1cnccn1)N1CCC[C@@]2(CCN(Cc3ccncc3)C2)C1`, greater than 20 µM.
Turning to `CN(C)C(=O)c1ccc(-c2ccc3ncnc(NCCN4CCOCC4)c3c2)cc1`, the Potency was greater than 20 µM.
The value for `CN(Cc1ccco1)c1ccnc(-c2ccccc2C(F)(F)F)n1` was greater than 20 µM.
The value for `COc1ccc(-c2nc3cnc(Nc4ccccc4)nc3n(Cc3cccs3)c2=O)cc1` was greater than 16 µM; that for `COCCn1c(=O)c(-c2ccc(OC)cc2)nc2cnc(Oc3ccccc3)nc21` was greater than 20 µM; that for `O=C(c1cnccn1)N1CCC2(CC1)CCN(c1ccccn1)CC2` was greater than 20 µM.
With `COc1ccc2[nH]cc(CCNc3ccnc(-c4ccoc4)n3)c2c1` the figure was greater than 20 µM; with `COc1ccc(Oc2ncc3nc(-c4cn(C)c5ccccc45)c(=O)n(C4CC4)c3n2)cc1`, greater than 20 µM.
